# Reference: PubChem BioAssay (EPA / NIEHS)
# Records with an inconclusive call do not appear. The source made the active and inactive calls. Rule for the calls, unless noted: active = hit-call score of the fitted dose curve at least 0.9, where 1 is the maximum; inactive = score below 0.9.
# Tests used:
# [1] = read-out: Interleukin 17F (IL17F), IL17F (gene 112744); assay: BSK_BT_xIL17F: BioMAP Diversity Plus: BT Assay for Interleukin 17F (IL17F) Biomarker Activity (AID 2284243); details: primary human B cells with PBMC
# In short: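 Measures secreted IL-17F from a human B cell plus PBMC co-culture at 24 h post-dose by Luminex xMAP, with DMSO defining baseline activity.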
# [2] = read-out: Actin alpha 1 (ACTA1), ACTA1 (gene 58); assay: BSK_MyoF_ACTA1: BioMAP Diversity Plus: MyoF Assay for Actin alpha 1 (ACTA1) Biomarker Activity (AID 2284244); details: primary human lung fibroblasts
# In short: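 alpha-SMA levels read by ELISA against DMSO baseline, 24 h post-dose, in primary human lung fibroblasts. Parallel cultures stained with 0.1% SRB after 10% TCA fixation (560 nm) to flag overt cytotoxicity.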
# [3] = read-out: Interleukin 2 (IL2), IL2 (gene 3558); assay: BSK_BT_xIL2: BioMAP Diversity Plus: BT Assay for Interleukin 2 (IL2) Biomarker Activity (AID 2284245); details: primary human B cells with PBMC
# In short: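 Secreted IL-2 was read by Luminex xMAP from B cells co-cultured with PBMC (human primary) 24 h post-dosing; activity was analysed as gain of signal relative to DMSO vehicle.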
# [4] = read-out: Basic fibroblast growth factor (bFGF), FGF2 (gene 2247); assay: BSK_MyoF_bFGF: BioMAP Diversity Plus: MyoF Assay for Basic fibroblast growth factor (bFGF) Biomarker Activity (AID 2284246); details: primary human lung fibroblasts
# In short: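 bFGF was measured by ELISA in primary human lung fibroblasts 24 h after chemical addition. Signal was analysed as positive-direction change relative to DMSO baseline.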
# [5] = read-out: Collagen IV, COL4A1 (gene 1282); assay: BSK_MyoF_CollagenIV: BioMAP Diversity Plus: MyoF Assay for Collagen IV Biomarker Activity (AID 2284247); details: primary human lung fibroblasts
# In short: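 Collagen IV quantified by ELISA in human lung fibroblast cultures 24 h after chemical treatment, with DMSO as baseline. Parallel SRB staining (0.1% SRB after TCA fixation, 560 nm) flags overt cytotoxicity.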
# [6] = read-out: Plasminogen activator inhibitor-1 (PAI1), SERPINE1 (gene 5054); assay: BSK_MyoF_PAI1: BioMAP Diversity Plus: MyoF Assay for Plasminogen activator inhibitor-1 (PAI1) Biomarker Activity (AID 2284256); details: primary human lung fibroblasts;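 for outcome: PAI-1 protein level measured by ELISA in fibroblast cultures; PAI-1 read 24 h after compound addition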
# In short: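 Activity reflects increased PAI-1, determined by ELISA and compared with DMSO, in human lung fibroblasts treated for 24 h.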
# Decorin, DCN (gene 1634) = assay: BSK_MyoF_Decorin: BioMAP Diversity Plus: MyoF Assay for Decorin Biomarker Activity (AID 2284265); details: primary human lung fibroblasts
# In short: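 Lung fibroblast cultures, 24 h chemical exposure. Decorin by ELISA, positive fitting direction, DMSO baseline.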
# [7] = BSK_MyoF_SRB: Viability Assessment in the BioMAP Diversity Plus: MyoF Assay (AID 2284267); details: primary human lung fibroblasts;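 note: total protein by SRB absorbance in parallel cultures as cytotoxicity measure; cells assessed 24 h after compound addition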
# In short: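 Cytotoxicity read-out: after 10% TCA fixation, parallel human lung fibroblast cultures were stained with 0.1% SRB at 24 h post-dosing and read at 560 nm; DMSO served as baseline.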
# [8] = read-out: Matrix Metallopeptidase 1 (MMP1), MMP1 (gene 4312); assay: BSK_MyoF_MMP1: BioMAP Diversity Plus: MyoF Assay for Matrix Metallopeptidase 1 (MMP1) Biomarker Activity (AID 2284268); details: primary human lung fibroblasts
# In short: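 MMP1 measured by ELISA 24 h after dosing primary human lung fibroblasts; cytotoxicity checked in parallel cultures by sulforhodamine B total-protein staining read at 560 nm.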
# [9] = read-out: TIMP metallopeptidase inhibitor 1 (TIMP1), TIMP1 (gene 7076); assay: BSK_MyoF_TIMP1: BioMAP Diversity Plus: MyoF Assay for TIMP metallopeptidase inhibitor 1 (TIMP1) Biomarker Activity (AID 2284269); details: primary human lung fibroblasts
# In short: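 Primary human lung fibroblasts, MyoF multiplex system; chemical exposure 24 h; TIMP-1 by ELISA; positive fitting direction vs DMSO control.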
# [10] = CCTE_Mundy_HCI_Cortical_Synap_Neur_Matur_NeuronCount: CCTE's Synaptogenesis and Neurite Maturation Assay in rat cortical cells for Neuron Count, Mundy Lab (AID 2284242; active = hit-call score of the fitted dose curve at least 0.9, where 1 is the maximum;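 note: hits reduce neuron count versus DMSO baseline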)
# In short: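 Neuron counts come from automated high-content imaging of Hoechst nuclei and MAP2/synaptophysin immunostaining at DIV 12, with loss of signal judged against DMSO. Cultures of rat cortical cells had glial growth arrested by AraC at DIV 5; chemical exposure began DIV 7.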
compound,measurement,setting,value
CC(=O)C1(C)CC2=C(CCCC2(C)C)CC1C (stereo unspecified),AC50,[1],30.5 µM (active)
same,AC50,[2],13.1 µM (active)
same,outcome,[3],inactive
same,AC50,[4],29.3 µM (active)
same,AC50,[5],11.9 µM (active)
same,AC50,[6],11.2 µM (active)
same,outcome,"Decorin, DCN (gene 1634)",inactive
same,AC50,[7],14.6 µM (active)
same,AC50,[8],4.66 µM (active)
same,AC50,[9],20 µM (active)
Oc1c(Cl)cc(Cl)c(Cl)c1Cc1c(O)c(Cl)cc(Cl)c1Cl,AC50,[10],5 µM (active)
same,AC50,[1],9.92 µM (active)
same,AC50,[2],0.469 µM (active)
same,AC50,[3],19.6 µM (active)
same,AC50,[4],1.32 µM (active)
same,outcome,[5],inactive
same,AC50,[6],0.83 µM (active)
same,outcome,"Decorin, DCN (gene 1634)",inactive
same,AC50,[7],5.13 µM (active)
same,AC50,[8],0.198 µM (active)
same,AC50,[9],1.07 µM (active)
IC(I)I,outcome,[1],inactive
same,outcome,[2],inactive
same,outcome,[3],inactive
same,outcome,[4],inactive
same,outcome,[5],inactive
same,outcome,[6],inactive
same,outcome,"Decorin, DCN (gene 1634)",inactive
same,outcome,[7],inactive
same,outcome,[8],inactive
same,outcome,[9],inactive
O=C1OC[C@H](Cc2cccc(O)c2)[C@H]1Cc1cccc(O)c1,outcome,[1],inactive
same,outcome,[2],inactive
same,outcome,[3],inactive
same,outcome,[4],inactive
same,outcome,[5],inactive
same,outcome,[6],inactive
same,outcome,"Decorin, DCN (gene 1634)",inactive
same,outcome,[7],inactive
same,outcome,[8],inactive
same,outcome,[9],inactive
O=C1c2ccccc2C(=O)c2c(O)ccc(O)c21,AC50,[1],9.01 µM (active)
same,outcome,[2],inactive
same,AC50,[3],3.97 µM (active)
same,outcome,[4],inactive
same,outcome,[5],inactive
same,outcome,[6],inactive
same,outcome,"Decorin, DCN (gene 1634)",inactive
same,outcome,[7],inactive
same,AC50,[8],3.25 µM (active)
same,outcome,[9],inactive
CN(C)C(=S)SC(=S)N(C)C,AC50,[1],0.559 µM (active)
same,AC50,[2],36.6 µM (active)
same,AC50,[3],0.432 µM (active)
same,AC50,[4],31.9 µM (active)
same,outcome,[5],inactive
same,AC50,[6],3.95 µM (active)
same,outcome,"Decorin, DCN (gene 1634)",inactive
same,outcome,[7],inactive
same,AC50,[8],29.4 µM (active)
same,outcome,[9],inactive
C1=CC2C3C=CC(C3)C2C1 (stereo unspecified),outcome,[1],inactive
same,outcome,[2],inactive
same,outcome,[3],inactive
same,outcome,[4],inactive
same,outcome,[5],inactive
same,outcome,[6],inactive
same,outcome,"Decorin, DCN (gene 1634)",inactive
same,outcome,[7],inactive
same,outcome,[8],inactive
same,outcome,[9],inactive
COc1ccc(CCN2CCC(Nc3nc4ccccc4n3Cc3ccc(F)cc3)CC2)cc1,AC50,[1],6.67 µM (active)
same,AC50,[2],8.05 µM (active)
same,AC50,[3],6.51 µM (active)
same,AC50,[4],7.78 µM (active)
same,outcome,[5],inactive
same,outcome,[6],inactive
same,outcome,"Decorin, DCN (gene 1634)",inactive
same,AC50,[7],7.48 µM (active)
same,AC50,[8],3.79 µM (active)
same,outcome,[9],inactive
c1ccc(CCc2ccccc2)cc1,outcome,[1],inactive
same,AC50,[2],13.7 µM (active)
same,outcome,[3],inactive
same,AC50,[4],30.4 µM (active)
same,AC50,[5],31.5 µM (active)
same,AC50,[6],35.2 µM (active)
same,AC50,"Decorin, DCN (gene 1634)",26.8 µM (active)
same,AC50,[7],37.2 µM (active)
same,outcome,[8],inactive
same,AC50,[9],30.2 µM (active)
Clc1cc(Cl)c(-c2c(Cl)c(Cl)cc(Cl)c2Cl)cc1Cl,outcome,[1],inactive
same,AC50,[2],4.98 µM (active)
same,AC50,[3],4.55 µM (active)
same,outcome,[4],inactive
same,outcome,[5],inactive
same,AC50,[6],4.46 µM (active)
same,outcome,"Decorin, DCN (gene 1634)",inactive
same,AC50,[7],11.6 µM (active)
same,AC50,[8],2.61 µM (active)
same,outcome,[9],inactive
C=C(C)C(=O)OCC(CC)(COC(=O)C(=C)C)COC(=O)C(=C)C,AC50,[1],27.5 µM (active)
same,AC50,[2],10.5 µM (active)
same,AC50,[3],19.7 µM (active)
same,AC50,[4],29.4 µM (active)
same,AC50,[5],14.6 µM (active)
same,AC50,[6],13 µM (active)
same,AC50,"Decorin, DCN (gene 1634)",10.1 µM (active)
same,AC50,[7],15.5 µM (active)
same,AC50,[8],5.25 µM (active)
same,AC50,[9],32.3 µM (active)
